# Experimental data from the supplement of paper PMC8728848.
# The full list was thinned out, with the strongest signals kept by preference.
# B1: Arath Fbox LD (Arabidopsis thaliana) (protein)
# chain: EFSVWLEKASGKRCLMLSAMNLSIIWGDNPQYWQWIPIPESRFEKVAKLRDVCWFEIRGRTNTRVLSPRTRYSAYIVFKGVDKCYGFQNVAIEAAVGVVGQEPSRRLICFSEAIRRGRRNVVKPKQREDGWMEIELGEFFNDGGIMDNDEIEMSALETKQLNRKCGLIIQGIEIRPAKILAAASFLEQKLISEEDLNSAVDHHHHHH
# Assays:
# Assay in all cases: glycan array binding signal (z-score within array); higher = stronger binding
# Details in all cases: glycan notation: IUPAC condensed, linker removed
# [1] = molecular target: Fuc(a1-2)Gal(b1-3)GalNAc(b1-3)Gal
# How it was run: (§1)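 Columns mapping to the same glycan were averaged after glycan names were converted to IUPAC-condensed notation. The data come from 3228 arrays in the Consortium for Functional Glycomics database, limited to those with an available protein sequence. Binding is reported as a within-array Z-score averaged across arrays of one protein sequence and across linkers.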
# [2] = molecular target: Fuc(a1-2)Gal(b1-3)GlcNAc(b1-3)[Neu5Ac(a2-6)Gal(b1-4)GlcNAc(b1-6)]Gal(b1-4)Glc
# How it was run: as §1
# [3] = molecular target: Fuc(a1-2)[GalNAc(a1-3)]Gal(b1-3)GlcNAc(b1-2)Man(a1-3)[Fuc(a1-2)[GalNAc(a1-3)]Gal(b1-3)GlcNAc(b1-2)Man(a1-6)]Man(b1-4)GlcNAc(b1-4)GlcNAc
# How it was run: as §1
# [4] = molecular target: Fuc(a1-2)[GalNAc(a1-4)]Gal(b1-4)GlcNAc
# How it was run: as §1
# [5] = molecular target: Fuc(a1-3)[Gal(b1-4)]GlcNAc(b1-2)Man(a1-3)[Fuc(a1-3)[Gal(b1-4)]GlcNAc(b1-2)Man(a1-6)]Man(b1-4)GlcNAc(b1-4)[Fuc(a1-6)]GlcNAc
# How it was run: as §1
# [6] = molecular target: Fuc(a1-3)[Gal(b1-4)]GlcNAc(b1-3)GalNAc
# How it was run: as §1
# Gal(a1-2)Gal = molecular target: Gal(a1-2)Gal
# How it was run: as §1
# Gal(a1-3)Gal(b1-3)GlcNAc = molecular target: Gal(a1-3)Gal(b1-3)GlcNAc
# How it was run: as §1
# [7] = molecular target: Gal(a1-3)Gal(b1-3)[Fuc(a1-4)]GlcNAc(b1-2)Man(a1-3)[Gal(a1-3)Gal(b1-3)[Fuc(a1-4)]GlcNAc(b1-2)Man(a1-6)]Man(b1-4)GlcNAc(b1-4)GlcNAc
# How it was run: as §1
# [8] = molecular target: Gal(a1-3)Gal(b1-4)GlcNAc(b1-2)Man
# How it was run: as §1
# [9] = molecular target: Gal(a1-3)[Gal(a1-4)]Gal(b1-4)GlcNAc
# How it was run: as §1
# Gal(b1-2)Gal = molecular target: Gal(b1-2)Gal
# How it was run: as §1
# Gal(b1-3)Gal = molecular target: Gal(b1-3)Gal
# How it was run: as §1
# [10] = molecular target: Gal(b1-3)GlcNAc(b1-2)Man(a1-3)[GlcNAc(b1-4)][Gal(b1-3)GlcNAc(b1-2)Man(a1-6)]Man(b1-4)GlcNAc(b1-4)GlcNAc
# How it was run: as §1
# [11] = molecular target: Gal(b1-3)GlcNAc(b1-3)Gal(b1-4)[Fuc(a1-3)]GlcNAc
# How it was run: as §1
# [12] = molecular target: Gal(b1-3)[Fuc(a1-4)]GlcNAc(b1-2)Man
# How it was run: as §1
# [13] = molecular target: Gal(b1-3)[Fuc(a1-4)]GlcNAc(b1-2)Man(a1-3)[Gal(b1-3)[Fuc(a1-4)]GlcNAc(b1-2)Man(a1-6)]Man(b1-4)GlcNAc(b1-4)[Fuc(a1-6)]GlcNAc
# How it was run: as §1
# Gal(b1-4)Gal = molecular target: Gal(b1-4)Gal
# How it was run: as §1
# [14] = molecular target: Gal(b1-4)GlcNAc(b1-3)Gal(b1-4)GlcNAc(b1-3)Gal(b1-4)GlcNAc
# How it was run: as §1
# [15] = molecular target: Gal(b1-4)GlcNAc(b1-3)Gal(b1-4)GlcNAc(b1-3)Gal(b1-4)GlcNAc(b1-3)Gal(b1-4)GlcNAc(b1-2)Man(a1-3)[Gal(b1-4)GlcNAc(b1-3)Gal(b1-4)GlcNAc(b1-3)Gal(b1-4)GlcNAc(b1-3)Gal(b1-4)GlcNAc(b1-2)Man(a1-6)]Man(b1-4)GlcNAc(b1-4)[Fuc(a1-6)]GlcNAc
# How it was run: as §1
# [16] = molecular target: Gal(b1-4)GlcNAc(b1-3)Gal(b1-4)GlcNAc(b1-3)[Gal(b1-4)GlcNAc(b1-3)Gal(b1-4)GlcNAc(b1-6)]GalNAc
# How it was run: as §1
# [17] = molecular target: Gal(b1-4)GlcNAc(b1-3)Gal(b1-4)[Fuc(a1-3)]GlcNAc(b1-3)Gal(b1-4)[Fuc(a1-3)]GlcNAc
# How it was run: as §1
# Gal3S(b1-4)Glc = molecular target: Gal3S(b1-4)Glc
# How it was run: as §1
# [18] = molecular target: Gal3S(b1-4)[Fuc(a1-3)]GlcNAc6S
# How it was run: as §1
# Gal3S6S(b1-4)GlcNAc = molecular target: Gal3S6S(b1-4)GlcNAc
# How it was run: as §1
# Gal4S6S(b1-4)GlcNAc = molecular target: Gal4S6S(b1-4)GlcNAc
# How it was run: as §1
# Gal6S(b1-4)GlcNAc6S = molecular target: Gal6S(b1-4)GlcNAc6S
# How it was run: as §1
# [19] = molecular target: GalNAc(a1-3)GalNAc(b1-3)Gal(a1-4)Gal(b1-4)GlcNAc
# How it was run: as §1
# GalNAc(b1-4)GlcNAc6S = molecular target: GalNAc(b1-4)GlcNAc6S
# How it was run: as §1
# GlcA(b1-6)Gal = molecular target: GlcA(b1-6)Gal
# How it was run: as §1
binder,measurement,setting,value
B1,glycan array binding signal (z-score),[1],-0.344
same,glycan array binding signal (z-score),[2],-0.52
same,glycan array binding signal (z-score),[3],-0.597
same,glycan array binding signal (z-score),[4],0.47
same,glycan array binding signal (z-score),[5],2.04
same,glycan array binding signal (z-score),[6],-0.455
same,glycan array binding signal (z-score),Gal(a1-2)Gal,-0.171
same,glycan array binding signal (z-score),Gal(a1-3)Gal(b1-3)GlcNAc,9.37
same,glycan array binding signal (z-score),[7],2.84
same,glycan array binding signal (z-score),[8],-0.233
same,glycan array binding signal (z-score),[9],1.55
same,glycan array binding signal (z-score),Gal(b1-2)Gal,2.67
same,glycan array binding signal (z-score),Gal(b1-3)Gal,-0.517
same,glycan array binding signal (z-score),[10],-0.473
same,glycan array binding signal (z-score),[11],-0.574
same,glycan array binding signal (z-score),[12],4.02
same,glycan array binding signal (z-score),[13],2.55
same,glycan array binding signal (z-score),Gal(b1-4)Gal,1.31
same,glycan array binding signal (z-score),[14],0.403
same,glycan array binding signal (z-score),[15],-0.558
same,glycan array binding signal (z-score),[16],-0.532
same,glycan array binding signal (z-score),[17],-0.413
same,glycan array binding signal (z-score),Gal3S(b1-4)Glc,4.4
same,glycan array binding signal (z-score),[18],3.79
same,glycan array binding signal (z-score),Gal3S6S(b1-4)GlcNAc,2.51
same,glycan array binding signal (z-score),Gal4S6S(b1-4)GlcNAc,-0.39
same,glycan array binding signal (z-score),Gal6S(b1-4)GlcNAc6S,0.739
same,glycan array binding signal (z-score),[19],-0.368
same,glycan array binding signal (z-score),GalNAc(b1-4)GlcNAc6S,-0.574
same,glycan array binding signal (z-score),GlcA(b1-6)Gal,1.15
